Our source for the growth values is PubChem BioAssay (NCI).

About 83,000 compounds went through this panel and 20% of them were active in at least one assay; those are over-represented in the sample as a whole.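 Plates (96-well) were seeded with cells, treated with compound at one concentration, and incubated for 48 hours before percent growth was determined.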 A number with no mark means an inactive call. Calls of active or inactive are those of the source. The calls were made as follows: active = growth percent below 10; inactive = the rest.

Common to all, as to assay: NCI-60 one-dose screen, 48 h (100 = growth as untreated, 0 = no growth, -100 = all killed)
Holding throughout (details): 10 µM unless noted

For assay [1], the system named is NCI-H23 lung.
In assay [2] the test system is NCI-H226 lung.
For assay [3], the system named is NCI-H322M lung.
The subject of assay [4] is HOP-62 NSCLC.
Assay [5] has as its system NCI-H460 lung.
The test system of assay [6] is HOP-92 NSCLC.
For assay [7], the system named is NCI-H522 lung.
In assay [8] the test system is A549/ATCC NSCLC.
The test system of assay [9] is 786-0 renal.
Assay [10] relates to COLO 205 colon.

With `Cc1cc(C(NC(=O)C2CC3(CC(Nc4cccc5c4C(=O)N(C4CCC(=O)NC4=O)C5=O)C3)C2)c2ccc3c(c2)OC(F)(F)O3)c(O)c2ncccc12` (stereo not given), the growth in assay [1] is 6.24% (active); in assay [2], -2.38% (active); in [3], 27.5%; in [4], -10.9% (active); in [5], 1.76% (active); in assay [6], -1.71% (active). In addition, the growth in [7] was 2.63% (active); in assay [8], 9.67% (active); in [9] it was -12.8% (active); in assay [10], 13.2%.
As to `Fc1cccc(CNc2nc(SCCN3CCOCC3)nc3c2cnn3CC(Cl)c2ccc(Br)cc2)c1` (stereo not given), the growth in assay [1] was 46.2%; in [2] it was 27.5%; in [3] it was 81.7%; in assay [4], 44.9%; in assay [5], 7.02% (active); in [6], 20.3%. For the same molecule, the growth in [7] is 36.8%; in [8] it was 19.9%; in [9] it was 20.9%; in assay [10], -9.76% (active).
For the molecule `O=C1c2cccc3c(N4CCN(c5ccccc5)CC4)ccc(c23)C(=O)N1c1cccc(-c2nn(-c3ccccc3)cc2-c2nc3ccccc3s2)c1`, the growth in assay [1] was 88.5%; in [2], 82%; in assay [3] it was 97%; in assay [4], 110%; in [5], 110%; in assay [6] it was 120%. Moreover, the growth is 108% in [7], 113% in assay [8], 102% in [9] and 110% in assay [10].
For the molecule `Cc1[nH]nc2ccc3nc(-c4cnn(CCO)c4)c4c(c3c12)CCCC4`, the growth is 52.7% in assay [1]; 28.6% in assay [2]; 53.8% in assay [3]; 65.6% in assay [4]; 26.6% in [5]; 35.9% in assay [6]. Also, the growth was 18.9% in [7], 49.3% in assay [8], 38.7% in [9] and 47.5% in [10].
For `COc1ccc2c(c1)C(=O)N(C)C2C1c2c(cc3c(c2OC)OCO3)CCN1C` (stereo not given), the growth in [1] is 64.9%; in [2] it was 65.1%; in [3] it was 75.9%; in assay [4], 54.5%; in assay [5], 20.7%; in assay [6] it was 78.7%. For the same molecule, the growth was 36% in [7], 57.9% in assay [8], 65.9% in assay [9] and 33.1% in assay [10].
`NS(=O)(=O)c1ccc(Nc2nc(N/N=C/c3cc(Br)c(O)c(Br)c3)nc(Nc3ccccc3)n2)cc1`: the growth in assay [1] is 27.7%; in [2], 54.7%; in [3] it was 37.6%; in assay [4], 27%; in assay [5] it was 99.8%; in assay [6], -4.41% (active). Also, the growth in assay [7] was 49.4%; in assay [8], 97.6%; in assay [9], 25.1%; in assay [10], 88%.
In the case of `O=C(c1ccc(Cl)cc1)C1[C@H](c2ccccc2Cl)[C@@H](c2ccccc2)NC12C(=O)Nc1ccc(Cl)cc12` (stereo not given in full), the growth in [1] was -70.1% (active); in assay [2], -86.1% (active); in [3], -22.1% (active); in assay [4], -72.4% (active); in [5], -69.2% (active); in assay [6] it was -75.6% (active). Besides, the growth was -50.6% (active) in assay [7], -23% (active) in [8], -54.5% (active) in [9] and -91.4% (active) in assay [10].
With `O=C(Nc1ccc(F)cc1)Nc1nc2ccc([N+](=O)[O-])cc2s1`, the growth was -11.8% (active) in assay [1]; 1.42% (active) in [2]; 7.52% (active) in assay [3]; -0.8% (active) in assay [4]; -3.01% (active) in assay [5]; -3.56% (active) in assay [6]. The growth in assay [7] is -23.7% (active); in assay [8], 6.83% (active); in [9], 1.6% (active); in assay [10], -77.5% (active).
Take `Cc1ccc(S(=O)(=O)Nc2ccc(-c3ccc4c(c3)NC(=O)/C4=C\c3ccc[nH]3)cc2)cc1`: the growth in [1] is 33.8%; in [2] it was 94%; in assay [3], 68.3%; in [4], 96.5%; in assay [5] it was 22%; in assay [6], 93.4%. The growth was 87.2% in assay [7], 52.8% in assay [8], 101% in assay [9] and 93.3% in [10].
Turning to `Cc1ccc(C(=O)Nc2cc(-c3ccccc3)cc(C(F)(F)F)c2)cc1C#Cc1cnc2cccnn12`, the growth in assay [1] was 63.3%; in assay [2], 51.2%; in [3], 102%; in [4], 108%; in assay [5] it was 51.1%; in assay [6], 95.4%. Moreover, the growth in assay [7] was 56.3%; in assay [8], 68.9%; in [9] it was 60%; in [10] it was 73.1%.
On to `C/C(=N\Nc1ccc(C(=O)O)cc1)c1cnn(-c2cc(=O)[nH]c3ccc(C)cc23)c1C`, for which the growth was 106% in assay [1]; 90.1% in [2]; 98.2% in [3]; 93.1% in assay [4]; 109% in assay [5]; 6.13% (active) in assay [6]. In addition, the growth in assay [7] is 89.4%; in [8] it was 104%; in [9], 93.2%; in [10], 118%.
